Screening results from PubChem BioAssay.
PERK inh: block of dimerizer-induced PERK translation repression, primary screen, PERK inhibitor project, CHO PERK-DD cells, SEAP luminescence, HTS | CHO PERK-DD fusion, SEAP luminescence translation reporter | inhibition, % at 5.6 µM | Eukaryotic translation initiation factor 2-alpha kinase 3 (Homo sapiens), Q9NZJ5 | AID 1416, 2008 | 220,000 tested, 0.17% active;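 active = inhibition above the mean inhibition of all tested compounds plus 3 SD, set separately per screening campaign, cut at about 2.9% in these data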;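 note: PERK kinase domain activated by AP20187 dimerizer at 100 nM; 0% = DMSO with dimerizer and 100% = rapamycin at 8.4 µM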
EP2 modulator: EP2 receptor modulators, cAMP readout, primary screen, cell-based, HTRF cAMP, PGE2 stimulation; Prostaglandin E2 receptor EP2 subtype (Homo sapiens), P43116; EP2-expressing cells, cAMP HTRF FRET, PGE2 co-stimulation; induction, % at 25 µM; 260,000 tested, 0.83% active; AID 940, 2007;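 active = compounds whose cAMP rise, as percent of the full-agonist control response, exceeds 60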;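 note: rat C6 glioma line stably carrying human EP2 under a CMV promoter; the protocol text gives 20 µM as final concentration; 100% = response of wells given 1 µM PGE2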
eIF4E 4G PPI: eIF4E–eIF4G protein interaction inhibitors, primary screen, biochemical, uHTS, TR-FRET, eIF4GI fragment; Eukaryotic translation initiation factor 4E (Mus musculus) + Eukaryotic translation …; TR-FRET eIF4E-eIF4GI(517-606) binding, 2 h; inhibition, % at 21.7 µM; 220,000 tested, 0.37% active; AID 782, 2007;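 active = inhibition above about 30%, limit read from the data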;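 note: 0% = full FRET control wells and 100% = background wells lacking eIF4GI fragment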
PGE2 EP2 inh: human EP2 receptor antagonists, primary screen, TR-FRET cAMP, C6 glioma cells. Prostaglandin E2 receptor EP2 subtype (Homo sapiens), P43116. C6 glioma cells expressing human EP2; cells stimulated with saturating PGE2. inhibition, % at 25 µM. 260,000 tested, 0.52% active. AID 1422, 2008;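 active = percent inhibition above 40 after rounding to a whole number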;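 note: rat C6 glioma host cells with rolipram phosphodiesterase inhibitor present; the protocol text gives 20 µM as final concentration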
EP2 cAMP induct: cAMP induction in EP2, EP4, beta2-AR and parental cells, confirmation, counter-screen for EP2 modulator project, cell-based, five parallel assays, C6 glioma, HEK293; shares compounds with EP2 modulator; cAMP HTRF induction; plus low (about EC15) PGE2 agonist; calls only at 20 µM (by protocol); 1,300 tested, 47% active;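 active = cAMP induction above 50% in the main assay while under 30% in all four parallel counter assays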;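 note: rat C6 glioma cells stably expressing human EP2 receptor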
The depositor's hits bear a star; i = inactive; / = no result shown; + = active, no number; ! = a repeat was not active. This is a sample that favours compounds with a hit; in the whole collection about 1.8% have one here.

SMILES	PERK inh	EP2 modulator	eIF4E 4G PPI	PGE2 EP2 inh	EP2 cAMP induct
Cc1cc(Nc2ccc(Br)cc2)n2nc(C)nc2n1	0	88*	0	5	i
C=CCOc1c(Br)cc(/C=N/n2c(CC)n[nH]c2=S)cc1Br	1	75*	11	4	+
Cc1ccc2c3c(cccc13)-c1ccccc1C2=O	0	79*	3	5	+
CCCNC(=O)Cn1cnc2sc(C(=O)N3CCN(CCC)CC3)c(C)c2c1=O	1	2	-10	11	/
COc1cc2ccccc2cc1C(=O)NC(=S)Nc1cccc(C(=O)O)c1	1	95*	-3	3	+
CCSc1nnc(CNc2ccc(F)cc2)n1CC1CCCO1 (centres undefined)	1	9	-1	6	/
CCOc1ccc(OCC)c(NC(=O)CSc2nnnn2C)c1	/	6	/	19	/
COC(=O)c1sccc1NC(=O)c1cc2c(s1)CCCC2	1	54	1	/	i
C[C@H](CN(C)C)C(=O)c1ccccc1C(=O)O	/	51	/	8	i
CCn1c2ccccc2c2cc([N+](=O)[O-])ccc21	1	77*	1	4	+
CC1(C)CC2(CCCN(CCCN3CCCC4(CCOC(C)(C)C4)C3)C2)CCO1 (centres undefined)	/	-29	/	11	/
Cc1cc2cc(CN(Cc3nnnn3C3CCCCC3)CC3CCCO3)c(=O)[nH]c2cc1C (centres undefined)	0	65*!	4	7	i
O=C(Nc1ccccc1Br)c1ccccc1-c1ccccc1	1	70*	4	9	+
CC1(C)Cc2c(c(N3CCCC3)nc3sc4c(N5CCN(CCO)CC5)ncnc4c23)CO1	-1	31	-7	/	/
CC1(C)CC(N(Cc2ccc3ncccc3c2)Cc2ccccn2)CC(C)(C)N1	/	-62	/	7	/
c1ccc(-c2nn3c(C4CCCCC4)nnc3s2)cc1	1	73*	-1	3	+
Cc1ccc(C(C)C)c(OCc2ccc(-c3nnco3)cc2)c1	1	66*	-4	16	i
CCOc1ccc2[nH]c(=O)c(C(c3nnnn3C3CCCCC3)N3CCCc4ccccc43)cc2c1 (centres undefined)	/	48	/	7	/
CCOC(=O)CCN(Cc1sccc1C)S(=O)(=O)c1ccc(F)cc1	-1	81*	5	2	i
COC(=O)c1sc2nc(-c3ccccc3)c3c(c2c1N)CCCC3	2	73*	6	13	i
Cc1nnc(Sc2cc(NCCCO)c([N+](=O)[O-])c3nonc23)s1	1	-47	-1	13	/
O=c1n(Cc2ccccc2F)c2ccccc2n1Cc1ccccc1F	0	77*	5	18	+
Nc1n[nH]c2c1C1(CCCCC1)Cc1ccccc1-2	1	74*	2	4	+
Cc1cc2c(SCc3ccccc3Cl)nc(N)nc2nc1C	/	-16	/	10	/
CCCCNc1nc(-c2ccccc2)c(C(=O)OCC)cc1C#N	0	65*	6	6	+
SMILES	PERK inh	EP2 modulator	eIF4E 4G PPI	PGE2 EP2 inh	EP2 cAMP induct
O=C(Nc1ccccc1N1CCCC1)c1cc2ccccc2o1	-1	91*	-9	/	+
COc1ccc(-n2c(COc3cccc4ccccc34)nnc2SCC(=O)NCc2ccco2)cc1	-1	66*	-11	12	i
CCC1CCCCN1C(=O)Nc1ccc(Cl)cc1 (centres undefined)	/	-89	/	8	/
CCOC(=O)C1=C(N)OC2=C(C(=O)CCC2)C1c1ccccc1C (centres undefined)	/	55	/	5	/
Clc1ccc(-c2cc3ccccc3nc2N2CCOCC2)cc1	0	54	5	7	/
Oc1ccc2ccccc2c1Cc1c(O)ccc2ccccc12	/	70*	/	12	i
Cc1ccc2[nH]c3c(=S)nc[nH]c3c2c1	0	88*	1	12	i
Cc1cccc2cc(C(c3nnnn3Cc3ccccc3)N3CCN(C)CC3)c(=O)[nH]c12 (centres undefined)	0	-11	-1	1	/
CCOC(=O)COc1cc(Br)c(/C=N/Nc2ccccc2)cc1OC	0	68*	-16	/	i
Cc1cccc(C)c1NC(=O)CSc1nc(COc2ccccc2)nc2ccccc12	-1	69*	-33	37	i
Cc1ccccc1C(=O)Nc1sc2c(c1C(=O)N1CCCCC1)CCCC2	/	26	/	4	/
CCCn1c(C)nc2c(c1=O)c1nc3ccccc3nc1n2CCC1=CCCCC1	-2	72*	0	7	i
CCCCc1nnc(SCCSc2nnc(CCCC)n2N)n1N	0	81*	2	10	i
O=C(Nc1ccccc1N1CCN(c2ccccc2)CC1)C12CC3CC(CC(C3)C1)C2	2	68*	-5	9	i
CCCC/C(=N\NC(=O)c1ccc(Br)o1)c1ccccc1	1	55	0	18	i
COC(=O)c1cc2ccsc2n1Cc1cccc(F)c1	1	67*	-5	8	+
COc1ccc(CCNc2nc(N3CCOCC3)nc(N3CCOCC3)n2)cc1OC	-1	16	-4	13	/
Cc1cc2ccc(C)c(C)c2nc1SCC#N	0	66*	/	9	+
CCS(=O)(=O)N1CCC(C(=O)N2CCN(Cc3ccccc3)CC2)CC1	2	14	-5	5	/
C=CCn1c(=O)c2c3c(sc2n2c(Nc4ccc(OC)cc4)nnc12)CCCC3	-1	75*	9	12	+
COC(=O)c1ccc(CSc2ncnc3c2oc2ccccc23)o1	1	66*	-120	13	i
CCN(CC)c1c([N+](=O)[O-])c(=O)n(C)c2ccccc12	1	22	-1	6	/
COc1ccc(C2=NN(Cc3c(F)cccc3Cl)C(=O)CC2)cc1	1	63*	1	9	/
Cc1sc2ncn(C(C)C(=O)OCc3ccccc3Cl)c(=O)c2c1C (centres undefined)	/	43	/	7	/
COC(=O)c1ccc(C(=O)N2CCCC(c3noc(-c4ccccn4)n3)C2)cc1 (centres undefined)	/	-9	/	3	/
O=C(CCn1nnc2ccccc21)Nc1ccc(Br)cc1	/	-29	/	4	/
CCN(CC)CCCOC(=O)C(c1ccccc1)c1ccccc1	0	-30	-2	12	/
Cc1cccc(C)c1OCc1nnc(SCC(=O)Nc2nccs2)n1-c1ccccc1	0	51	-5	-2	i
O=C(CNCc1ccccc1Cl)Nc1ccccc1N1CCCCC1	-1	75*	0	2	+
CCCC(c1nnnn1C(C)(C)C)N(Cc1ccccc1)Cc1cc2ccc(C)cc2[nH]c1=O (centres undefined)	/	37	/	17	/
